The test system of one test is T1, MINK.
T1 construct: gene MINK1

A further test relates to T2, MST1.
T2 construct: gene STK4

Drawing on PMC5540273 (PLoS ONE, 2017), this text covers Kd for six compounds.

A value given as a limit tells only on which side of the number the result lay.
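Note: kd values determined as follow-up on hits from a single-replicate KINOMEscan panel screen.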

In the case of `O=c1cc(N2CCOCC2)nc2n(Cc3cccc(Cl)c3Cl)c3ccccc3n12` [GSK2299009], the Kd in the test on MELK is more than 10 µM.
Compound `NS(=O)(=O)c1cccc(N/C=C2\C(=O)Nc3ccc(S(=O)(=O)Cc4c(Cl)cccc4Cl)cc32)c1` [GSK398099] yielded a Kd with MINK of 0.79 µM.
In the test on MKNK2, `CNC(=O)c1ccc(C)c(-n2c(C)cc(OCc3ccc(F)cc3F)c(Br)c2=O)c1` displayed a Kd of more than 10 µM.
On to `CC(C)c1cc(-c2ccc3c(N)n[nH]c3c2)nc(N)n1` [GSK2250882], for which, in the test with MKNK2, binding was put at a Kd of 0.16 µM.
In the case of `COc1cccc(C2=C(Nc3cc(Cl)c(O)c(Cl)c3)C(=O)NC2=O)c1` [SB-390767], the results for the Kd with MST1, with NEK2 and in the test on PAK3 were 1.8 µM, more than 10 µM and more than 10 µM, respectively.
`Nc1nccc(-c2c(-c3ccc(F)cc3)ncn2C2CCN(Cc3ccccc3)CC2)n1` [SB-219980]: binding in the test with NLK was put at a Kd of 0.14 µM.
